Measured values reported in PubChem BioAssay (NCATS).
Results filed as inconclusive are left out. A call without a number means that no potency is given here. Activity calls are given as the source filed them. The call rests on the fitted dose curve.

assay: Confirmatory qHTS to identify inhibitors of SARS-CoV-2 cell entry (AID 1645844); details: SARS-CoV-2 pseudotyped particle cell entry, luciferase; series mostly up to 57.2 µM; further: nearly all actives have a fitted effect of over 45% in size
How it was run: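 Luminescence from a luciferase reporter, read 48 hr after pseudotyped-particle addition, gives entry signal, normalised to spike-bearing PP wells and bald PP lacking fusion protein wells. Cells are Expi293F stably expressing human ACE2, compound-pretreated 1 hr.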
Potency means the concentration at half of the fitted maximal effect.

Compound | Potency
O=C1CCc2ccc(OCCCCN3CCN(c4cccc(Cl)c4Cl)CC3)cc2N1 | 19.2 µM (active)
Cc1cn([C@H]2C[C@H](N=[N+]=[N-])[C@@H](CO)O2)c(=O)[nH]c1=O | 0.541 µM (active)
Clc1ccc(COC(Cn2ccnc2)c2ccc(Cl)cc2Cl)cc1 (centres undefined) | 9.61 µM (active)

assay: Cytotoxicity counterscreen for inhibitors of SARS-CoV-2 cell entry (AID 1645845); details: cell viability (SARS-CoV-2 entry assay cells); series mostly up to 57.1 µM; further: nearly all actives have a fitted effect of over 50% in size
How it was run: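 48 h compound treatment (after 1 h preincubation), HEK293-ACE2 cells, 37 C/5% CO2; ATP luminescence endpoint; normalized to cell wells and media blanks.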

Compound | Potency
COC(=O)Nc1nc2ccc(C(=O)c3ccccc3)cc2[nH]1 | inactive
CN(C)c1ccc(O)c2c1C[C@H]1C[C@H]3[C@H](N(C)C)C(=O)C(C(N)=O)=C(O)[C@@]3(O)C(=O)C1=C2O | inactive
Cc1cc2c(s1)Nc1ccccc1N=C2N1CCN(C)CC1 | inactive
C=C1C[C@@H]2[C@H](CC[C@]3(C)C(=O)CC[C@@H]23)[C@@]2(C)C=CC(=O)C=C12 | inactive
COC(=O)N[C@H](C(=O)N[C@@H](Cc1ccccc1)[C@@H](O)CN(Cc1ccc(-c2ccccn2)cc1)NC(=O)[C@@H](NC(=O)OC)C(C)(C)C)C(C)(C)C | inactive
CN1CCN(C2=Nc3cc(Cl)ccc3Nc3ccccc32)CC1 | inactive
CC(C(=O)O)c1cccc(C(=O)c2ccccc2)c1 (centres undefined) | inactive
NS(=O)(=O)c1cc2c(cc1C(F)(F)F)NCNS2(=O)=O | inactive
COCCCC/C(=N\OCCN)c1ccc(C(F)(F)F)cc1 | inactive
Cc1cccc(Nc2ccccc2C(=O)O)c1C | inactive
Cc1ccnc2c1NC(=O)c1cccnc1N2C1CC1 | inactive
CC(C)(C#N)c1cc(Cn2cncn2)cc(C(C)(C)C#N)c1 | inactive
CC(c1cc2ccccc2s1)N(O)C(N)=O (centres undefined) | inactive
Cc1nc2n(c(=O)c1CCN1CCC(c3noc4cc(F)ccc34)CC1)CCC[C@H]2O | inactive
CC(C)(C(=O)O)c1ccc(C(O)CCCN2CCC(C(O)(c3ccccc3)c3ccccc3)CC2)cc1 (centres undefined) | inactive
COc1nc(N)nc2c1ncn2[C@@H]1O[C@H](CO)[C@@H](O)[C@@H]1O | inactive
Cc1ccsc1C(=CCCN1CCC[C@@H](C(=O)O)C1)c1sccc1C | inactive
Cc1ccc(C(=O)c2cc(O)c(O)c([N+](=O)[O-])c2)cc1 | inactive

Compound | Potency
CN1CCC[C@@H]1Cc1c[nH]c2ccc(CCS(=O)(=O)c3ccccc3)cc12 | inactive
COc1cc(NC(C)CCCN)c2ncccc2c1 (centres undefined) | inactive
CC(N)C12CC3CC(CC(C3)C1)C2 (centres undefined) | inactive
Cc1cn([C@H]2C[C@H](N=[N+]=[N-])[C@@H](CO)O2)c(=O)[nH]c1=O | inactive
O=C(c1ccccc1)c1ccc2n1CCC2C(=O)O (centres undefined) | inactive
Cc1nccn1CC1CCc2c(c3ccccc3n2C)C1=O (centres undefined) | inactive
CC(C)NC[C@@H](O)COc1ccc(CC(N)=O)cc1 | inactive
CCC1C(=O)OCC1Cc1cncn1C (centres undefined) | inactive
CCOC(=O)[C@H](CCc1ccccc1)N[C@@H](C)C(=O)N1Cc2cc(OC)c(OC)cc2C[C@H]1C(=O)O | inactive
C=C(c1ccc(C(=O)O)cc1)c1cc2c(cc1C)C(C)(C)CCC2(C)C | inactive
NC12CC3CC(CC(C3)C1)C2 | inactive
CC(=O)O[C@@]12CO[C@@H]1C[C@H](O)[C@@]1(C)C(=O)[C@H](O)C3=C(C)[C@@H](OC(=O)[C@H](O)[C@@H](NC(=O)OC(C)(C)C)c4ccccc4)C[C@@](O)([C@@H](OC(=O)c4ccccc4)[C@H]21)C3(C)C | 8.91 µM (active)
Cc1[nH]cnc1CN1CCc2c(c3ccccc3n2C)C1=O | inactive
Cc1onc(-c2ccccc2Cl)c1C(=O)N[C@@H]1C(=O)N2[C@@H]1SC(C)(C)[C@@H]2C(=O)O | inactive
COc1ccc([C@@H]2Sc3ccccc3N(CCN(C)C)C(=O)[C@@H]2OC(C)=O)cc1 | inactive
CN(C/C=C/C#CC(C)(C)C)Cc1cccc2ccccc12 | inactive
CNS(=O)(=O)CCc1ccc2[nH]cc(C3CCN(C)CC3)c2c1 | inactive
CC(C)C1CCC(C(=O)N[C@H](Cc2ccccc2)C(=O)O)CC1 (some centres undefined) | inactive
